Test system: TYK2(JH2domain-pseudokinase)
Details: concentration: 1 μM, replicates: in singlicate; n = 1
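Also: KINOMEscan kinase panel screen.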

| Structure (SMILES) | %Inh [%] |
| --- | --- |
| COc1ccc(NC(=O)c2ccoc2)cc1-c1ccc(C(=O)NCC2CC2)cc1 [GW810437] | 34 |
| O=C(Nc1n[nH]c2nc(-c3ccccc3O)ccc12)C1CC1 [SB-711880] | 6 |
| CNc1nccc(-c2ccc3c(N)n[nH]c3c2)n1 [GSK2206003] | 89 |
| c1ccc(Oc2ccc(Nc3ccnc4cc(-c5ccc(CN6CCCCC6)o5)ccc34)cc2)nc1 [GW567143] | 17 |
| Cc1ccc(NC(=O)c2ccc(Cl)c(Cl)c2)cc1-c1ccc(C(=O)Nc2ccncc2)cc1 [GSK1398460] | 0 |
| CC(C)(C)c1ccc(C(=O)Nc2cn3cc(-n4ccnc4)ccc3n2)cc1 | 11 |
| Cl.Cl.NCC(NC(=O)c1cc(-c2cccnc2)c(-c2ccnc3[nH]ccc23)s1)c1ccccc1 (stereo not shown) [GSK1323434] | 37 |
| Cc1ccc(Nc2ccnc(Nc3ccc(C)c(F)c3)n2)cc1O.Cl [GW582868] | 74 |
| O=C(Nc1n[nH]c2nc(-c3cccc(O)c3)ccc12)C1CC1 [SB-711805] | 0 |
| COc1cccc(NC(=O)NCCNc2ccnc(Nc3ccc(F)cc3)n2)c1 [GSK1379879] | 48 |
| Cc1cc(-c2c(-c3ccc(F)cc3)ncn2CCCN2CCOCC2)nc(N)n1 [SB-222517] | 16 |
| COc1ccc(C)c(Nc2ccnc(Nc3ccc(-c4cnc[nH]4)cc3)n2)c1.Cl [GW784041] | 0 |
| CN(C)CCNS(=O)(=O)c1ccc(-c2ccnc3[nH]ccc23)cc1 [GSK977620] | 26 |
| COc1cccc(CC(=O)N2CCc3cc(-c4cn(C)c5ncnc(N)c45)ccc32)c1 [GSK2608899] | 39 |
| COC(=O)Nc1nc2cc(Oc3ccc(NC(=O)Nc4cccc(SC)c4)cc3)ccc2[nH]1.Cl [GW697999] | 20 |
| Cc1ccc(O)cc1Nc1ccnc2cc(-c3ccc(CN4CCCCC4)o3)ccc12 [GW557777] | 0 |
| CN(c1ccc2c(c1)nc(NCc1ccccc1)n2C)c1ccnc(Nc2ccc(CS(C)(=O)=O)cc2)n1.Cl [GW811603] | 0 |
| COc1cccc(C2=C(Nc3cccc(O)c3)C(=O)NC2=O)c1 [SB-390771] | 25 |
| CC(C)NCC(Cc1ccccc1)NC(=O)c1cc(Br)c(-c2ccnc3[nH]ccc23)s1.Cl.Cl (stereo not shown) [GSK1383281] | 22 |

| Structure (SMILES) | %Inh [%] |
| --- | --- |
| Cc1ccc(O)cc1Nc1ccnc2ccc(C(C)(C)C)cc12 [GW856805] | 38 |
| NCCC(NC(=O)c1cc(Br)c(-c2ccnc3[nH]ccc23)s1)c1ccccc1.O=C(O)C(F)(F)F.O=C(O)C(F)(F)F (stereo not shown) [GSK1307810] | 7 |
| COc1ccc(C2=C(Nc3cccc(O)c3)C(=O)NC2=O)cc1 [SB-390766] | 46 |
| O=C(O)C(F)(F)F.O=c1[nH]ccc2nc(N[C@@H]3CCNC3)nc(Nc3cc(Cl)cc(Cl)c3)c12 [GSK2188764] | 28 |
| Cc1ccc(C)c(NC(=O)Nc2ccc(C)c(-c3ccc(C(=O)Nc4ccncc4)cc3)c2)c1 [GSK1398473] | 4 |
| Cn1cc(-c2ccc3c(c2)CCN3C(=O)Cc2cc(F)cc(F)c2F)c2c(N)ncnc21 [GSK2634140] | 44 |
| N#Cc1cnc2cc(-c3cnc(CNCCN4CCOCC4)s3)ccc2c1Nc1ccc(Oc2ccccc2)cc1 [GW664114] | 36 |
| CN1CCN(Cc2ccc(NC(=O)Nc3ccc(N(C)c4ccnc(Nc5ccc(CS(C)(=O)=O)cc5)n4)cc3)cc2)CC1.Cl [GW827654] | 87 |
| Fc1cc(Cl)ccc1Nc1ccnc2cc(-c3ccc(CN4CCOCC4)o3)ccc12 [GW560109] | 29 |
| Cl.N#CCc1ccc(Nc2nccc(Nc3ccc(Oc4ccccc4)cc3)n2)cc1 [GW639905] | 72 |
| CN(c1ccc(F)c(NC(=O)c2cccc(OC(C)(C)C#N)c2Cl)c1)c1ccc2nc(NC(=O)C3CC3)sc2n1 | 0 |
| CN(C)c1ncnc2nc[nH]c12 [SKF-31736] | 26 |
| O=C(Nc1c(F)cccc1F)c1cc(C(=O)c2ccccc2F)c[nH]1 [GSK1326180] | 0 |
| Nc1ncc(-c2ccc3nccc(-c4ccncc4)c3c2)cc1S(=O)(=O)N1CCCCC1 [GSK1693850] | 12 |
| Fc1cc(Cl)ccc1Nc1ccnc2cc(-c3ccc(CN4CCSCC4)o3)ccc12 [GW560106] | 52 |
| CS(=O)(=O)c1cccc(CNc2nc(Nc3ccc4c(c3)CCC(=O)N4)ncc2C(F)(F)F)c1 | 0 |
| COC(=O)Nc1nc2ccc(Oc3ccc(CC(=O)Nc4cc(C(F)(F)F)ccc4F)cc3)cc2[nH]1 [GW680903] | 24 |
| Cl.Cl.NC(CNC(=O)c1cc(Br)c(-c2ccnc3[nH]ccc23)s1)c1ccccc1 (stereo not shown) [GSK1322949] | 38 |

From paper PMC5540273 (PLoS ONE, 2017)
